Measured values reported in the supplement of paper PMC10849652.
About 7,900 targets were measured; listed, in parts, are those with a hit and a random draw of the rest. About 0.6% of all pairs of compound and target were hits.

compound: COc1cc2ncnc(Nc3ccc(F)c(Cl)c3)c2cc1OCCCN1CCOCC1 [gefitinib]; assay: log2 fold change, soluble protein after heating vs DMSO (PISA); higher = thermal stabilisation; K562 cells, 10 uM, 30 min; active = over 0.2 and 3.5 SD of the protein, either way, in both replicates (recomputed)
In short: (§1)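 K562 cells at 2×10^6 cells/mL were treated for 30 min with 10 μM compound, and aliquots were heated for 3 min over 48°C-58°C before pooling. Extraction used PBS with 0.5% NP-40 at 4°C, and soluble protein was the supernatant after 21,000xg for 90 min, measured by TMTpro 16plex LC-MS/MS with channel sums equalised. Thermal stability values, relative to control samples and from duplicates, are log2 fold changes.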

Sequence of UniProt O60888 (O60888 whole entry, looked up): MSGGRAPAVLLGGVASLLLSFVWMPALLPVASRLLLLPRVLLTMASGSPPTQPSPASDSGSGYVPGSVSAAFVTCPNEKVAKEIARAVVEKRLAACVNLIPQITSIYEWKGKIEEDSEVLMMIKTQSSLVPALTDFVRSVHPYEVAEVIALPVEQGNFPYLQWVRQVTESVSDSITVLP
Sequence of UniProt Q8TE73 (Q8TE73 whole entry, looked up): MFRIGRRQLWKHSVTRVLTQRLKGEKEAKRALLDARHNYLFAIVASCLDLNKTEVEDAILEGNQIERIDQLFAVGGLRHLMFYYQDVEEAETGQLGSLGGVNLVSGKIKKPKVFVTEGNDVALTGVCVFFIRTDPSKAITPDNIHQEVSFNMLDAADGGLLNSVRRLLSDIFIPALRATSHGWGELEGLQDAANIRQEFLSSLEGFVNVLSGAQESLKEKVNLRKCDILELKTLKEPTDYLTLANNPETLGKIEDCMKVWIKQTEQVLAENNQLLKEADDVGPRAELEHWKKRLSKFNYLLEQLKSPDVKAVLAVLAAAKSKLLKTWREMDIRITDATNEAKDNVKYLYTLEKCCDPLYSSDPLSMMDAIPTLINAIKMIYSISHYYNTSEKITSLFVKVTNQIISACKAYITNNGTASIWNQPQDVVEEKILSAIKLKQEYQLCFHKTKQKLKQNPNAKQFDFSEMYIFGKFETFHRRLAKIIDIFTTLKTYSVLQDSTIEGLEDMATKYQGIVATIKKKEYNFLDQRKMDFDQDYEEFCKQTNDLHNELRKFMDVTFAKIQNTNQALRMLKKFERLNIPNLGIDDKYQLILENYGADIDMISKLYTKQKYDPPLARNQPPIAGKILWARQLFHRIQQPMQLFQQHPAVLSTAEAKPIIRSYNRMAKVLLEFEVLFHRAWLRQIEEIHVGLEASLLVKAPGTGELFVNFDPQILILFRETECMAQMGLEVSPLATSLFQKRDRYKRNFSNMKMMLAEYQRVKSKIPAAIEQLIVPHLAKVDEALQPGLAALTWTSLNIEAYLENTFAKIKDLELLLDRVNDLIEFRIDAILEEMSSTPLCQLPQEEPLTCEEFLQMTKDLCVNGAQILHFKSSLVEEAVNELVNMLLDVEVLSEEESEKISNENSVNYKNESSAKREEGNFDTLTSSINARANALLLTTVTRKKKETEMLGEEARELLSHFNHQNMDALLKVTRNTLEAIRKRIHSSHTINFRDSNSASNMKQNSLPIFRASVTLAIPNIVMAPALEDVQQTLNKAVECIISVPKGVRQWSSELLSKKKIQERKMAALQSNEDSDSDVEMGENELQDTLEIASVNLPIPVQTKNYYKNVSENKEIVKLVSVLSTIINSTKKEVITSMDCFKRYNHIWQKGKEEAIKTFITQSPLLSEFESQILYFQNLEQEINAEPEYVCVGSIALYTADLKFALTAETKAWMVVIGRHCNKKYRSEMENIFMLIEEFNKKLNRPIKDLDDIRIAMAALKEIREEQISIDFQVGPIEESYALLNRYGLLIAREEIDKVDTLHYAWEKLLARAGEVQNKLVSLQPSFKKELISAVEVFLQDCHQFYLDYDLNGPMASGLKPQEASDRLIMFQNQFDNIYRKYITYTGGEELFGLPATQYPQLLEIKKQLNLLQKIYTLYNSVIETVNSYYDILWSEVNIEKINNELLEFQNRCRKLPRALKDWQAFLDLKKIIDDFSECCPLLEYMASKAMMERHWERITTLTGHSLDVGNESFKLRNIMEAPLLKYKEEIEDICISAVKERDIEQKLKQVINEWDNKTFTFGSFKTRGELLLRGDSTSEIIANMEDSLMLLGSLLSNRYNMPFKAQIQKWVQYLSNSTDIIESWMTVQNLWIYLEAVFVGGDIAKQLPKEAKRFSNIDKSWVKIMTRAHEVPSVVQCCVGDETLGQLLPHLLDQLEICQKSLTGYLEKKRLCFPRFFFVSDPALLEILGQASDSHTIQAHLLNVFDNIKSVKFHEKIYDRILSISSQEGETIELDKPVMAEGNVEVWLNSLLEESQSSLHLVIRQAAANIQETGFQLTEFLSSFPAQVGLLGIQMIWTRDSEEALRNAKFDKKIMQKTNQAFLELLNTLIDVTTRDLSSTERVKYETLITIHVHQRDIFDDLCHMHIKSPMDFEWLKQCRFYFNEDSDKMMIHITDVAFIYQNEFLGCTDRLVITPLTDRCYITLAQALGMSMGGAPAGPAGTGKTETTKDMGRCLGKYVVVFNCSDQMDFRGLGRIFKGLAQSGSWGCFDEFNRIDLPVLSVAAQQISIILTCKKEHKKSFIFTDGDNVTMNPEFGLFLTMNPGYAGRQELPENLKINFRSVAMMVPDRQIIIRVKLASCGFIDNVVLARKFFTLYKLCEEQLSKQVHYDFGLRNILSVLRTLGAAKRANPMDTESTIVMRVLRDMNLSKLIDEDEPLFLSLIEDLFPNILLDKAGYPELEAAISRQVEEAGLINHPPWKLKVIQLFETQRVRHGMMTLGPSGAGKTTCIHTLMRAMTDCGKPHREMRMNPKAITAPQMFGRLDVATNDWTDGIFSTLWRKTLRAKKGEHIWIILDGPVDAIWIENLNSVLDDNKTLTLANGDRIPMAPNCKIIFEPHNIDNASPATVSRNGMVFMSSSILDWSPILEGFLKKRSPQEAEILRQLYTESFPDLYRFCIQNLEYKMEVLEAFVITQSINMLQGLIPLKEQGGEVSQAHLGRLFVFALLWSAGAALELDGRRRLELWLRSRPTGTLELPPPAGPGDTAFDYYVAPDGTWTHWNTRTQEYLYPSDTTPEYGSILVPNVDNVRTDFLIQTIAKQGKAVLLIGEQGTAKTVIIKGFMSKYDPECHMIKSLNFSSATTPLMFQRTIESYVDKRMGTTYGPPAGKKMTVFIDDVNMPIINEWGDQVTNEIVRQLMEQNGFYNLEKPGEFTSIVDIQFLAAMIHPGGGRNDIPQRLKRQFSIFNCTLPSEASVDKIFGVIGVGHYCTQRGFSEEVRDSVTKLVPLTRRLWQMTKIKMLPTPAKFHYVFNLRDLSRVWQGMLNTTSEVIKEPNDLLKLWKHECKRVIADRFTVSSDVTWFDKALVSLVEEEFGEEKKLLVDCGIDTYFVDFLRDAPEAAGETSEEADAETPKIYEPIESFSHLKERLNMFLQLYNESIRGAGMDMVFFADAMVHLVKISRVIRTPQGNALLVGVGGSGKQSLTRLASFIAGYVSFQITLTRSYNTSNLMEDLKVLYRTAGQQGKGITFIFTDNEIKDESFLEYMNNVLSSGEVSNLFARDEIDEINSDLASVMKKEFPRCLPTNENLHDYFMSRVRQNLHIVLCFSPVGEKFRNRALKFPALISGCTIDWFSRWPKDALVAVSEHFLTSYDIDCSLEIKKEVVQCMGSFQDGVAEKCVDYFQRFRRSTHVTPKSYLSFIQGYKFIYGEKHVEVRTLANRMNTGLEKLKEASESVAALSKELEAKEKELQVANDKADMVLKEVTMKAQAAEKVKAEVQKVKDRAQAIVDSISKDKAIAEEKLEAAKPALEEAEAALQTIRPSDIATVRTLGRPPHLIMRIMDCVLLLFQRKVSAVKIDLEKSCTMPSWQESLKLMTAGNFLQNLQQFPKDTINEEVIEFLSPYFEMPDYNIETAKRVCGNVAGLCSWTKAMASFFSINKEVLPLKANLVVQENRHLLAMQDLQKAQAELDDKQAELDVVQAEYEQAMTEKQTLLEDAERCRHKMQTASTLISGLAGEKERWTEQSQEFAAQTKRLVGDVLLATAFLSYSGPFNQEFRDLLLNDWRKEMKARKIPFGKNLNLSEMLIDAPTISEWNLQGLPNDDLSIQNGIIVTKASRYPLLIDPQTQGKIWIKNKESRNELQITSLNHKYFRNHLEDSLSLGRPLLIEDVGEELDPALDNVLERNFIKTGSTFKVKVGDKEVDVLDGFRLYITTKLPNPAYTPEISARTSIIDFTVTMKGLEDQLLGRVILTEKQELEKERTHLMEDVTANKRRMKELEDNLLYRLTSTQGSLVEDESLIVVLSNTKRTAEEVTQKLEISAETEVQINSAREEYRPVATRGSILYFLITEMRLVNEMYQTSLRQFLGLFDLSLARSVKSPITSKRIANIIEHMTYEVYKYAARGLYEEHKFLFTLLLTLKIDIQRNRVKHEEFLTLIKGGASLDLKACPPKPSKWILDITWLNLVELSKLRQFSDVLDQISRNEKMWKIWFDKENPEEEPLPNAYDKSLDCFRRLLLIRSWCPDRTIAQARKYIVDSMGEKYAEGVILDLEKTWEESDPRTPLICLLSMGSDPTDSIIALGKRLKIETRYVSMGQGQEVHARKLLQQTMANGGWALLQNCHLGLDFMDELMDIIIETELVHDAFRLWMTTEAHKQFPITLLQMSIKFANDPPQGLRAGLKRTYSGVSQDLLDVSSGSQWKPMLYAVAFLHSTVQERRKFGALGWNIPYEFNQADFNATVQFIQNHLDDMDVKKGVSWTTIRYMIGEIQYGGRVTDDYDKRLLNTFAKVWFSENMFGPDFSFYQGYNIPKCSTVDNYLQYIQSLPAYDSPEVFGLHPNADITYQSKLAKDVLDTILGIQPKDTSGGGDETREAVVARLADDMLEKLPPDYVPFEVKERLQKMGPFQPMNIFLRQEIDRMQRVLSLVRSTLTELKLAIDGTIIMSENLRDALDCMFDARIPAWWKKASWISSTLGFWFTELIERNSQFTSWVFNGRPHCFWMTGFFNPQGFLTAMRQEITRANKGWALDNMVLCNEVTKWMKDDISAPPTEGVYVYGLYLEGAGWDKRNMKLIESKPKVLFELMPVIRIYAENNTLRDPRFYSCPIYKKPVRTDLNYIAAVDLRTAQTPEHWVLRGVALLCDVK
Sequence of UniProt Q9NYP7 (Q9NYP7 whole entry, looked up): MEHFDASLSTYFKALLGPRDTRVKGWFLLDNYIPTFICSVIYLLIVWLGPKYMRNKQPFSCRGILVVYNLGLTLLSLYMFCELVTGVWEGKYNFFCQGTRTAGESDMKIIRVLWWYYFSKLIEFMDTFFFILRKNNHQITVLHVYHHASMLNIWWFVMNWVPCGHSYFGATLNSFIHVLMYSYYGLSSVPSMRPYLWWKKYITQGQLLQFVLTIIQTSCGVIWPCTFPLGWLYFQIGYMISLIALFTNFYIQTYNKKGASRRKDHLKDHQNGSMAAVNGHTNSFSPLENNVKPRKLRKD

Target | log2 fold change
DYNC1I2 isoform 5 (UniProt Q13409) | -0.003 (inactive)
CUX1 isoform 3 (UniProt P39880) | 0.009 (inactive)
EIF2S3 (UniProt P41091) | -0.033 (inactive)
CUTA isoform 2 (UniProt O60888) | 0.037 (inactive)
DNAH5 (UniProt Q8TE73) | 0.046 (inactive)
EPHX2 (UniProt P34913) | 0 (inactive)
EDEM2 (UniProt Q9BV94) | 0.033 (inactive)
ELOVL5 isoform 2 (UniProt Q9NYP7) | -0.142 (inactive)
DAXX (UniProt Q9UER7) | -0.125 (inactive)

compound: COc1cccc2cc(-c3nc([C@H]4CC[C@H](C(=O)O)CC4)n4ncnc(N)c34)[nH]c12; assay: as above
In short: as §1

Target | log2 fold change
CTNNB1 (UniProt P35222) | 0.054 (inactive)
DENND10 (UniProt Q8TCE6) | -0.05 (inactive)
EXOSC10 (UniProt Q01780) | 0.1 (inactive)
EXOC4 (UniProt Q96A65) | -0.086 (inactive)
DEGS1 (UniProt O15121) | -0.018 (inactive)
DDX27 (UniProt Q96GQ7) | -0.138 (inactive)
EDC4 (UniProt Q6P2E9) | 0 (inactive)
CTSV (UniProt O60911) | 0.141 (inactive)
CYB561A3 isoform 2 (UniProt Q8NBI2) | 0.088 (inactive)
ERLIN2 (UniProt O94905) | -0.076 (inactive)
DPYSL2 (UniProt Q16555) | 0.038 (inactive)
FAM50A (UniProt Q14320) | -0.025 (inactive)
FAM118A (UniProt Q9NWS6) | -0.044 (inactive)
DIP2A (UniProt Q14689) | -0.004 (inactive)
DNAJC24 (UniProt Q6P3W2) | -0.112 (inactive)
EZH2 isoform 2 (UniProt Q15910) | -0.144 (inactive)

Target | log2 fold change
DHRS13 (UniProt Q6UX07) | -0.002 (inactive)
ECPAS (UniProt Q5VYK3) | -0.087 (inactive)
DMAC1 (UniProt Q96GE9) | 0.145 (inactive)
DNAH10 (UniProt Q8IVF4) | 0.007 (inactive)
DOCK8 (UniProt Q8NF50) | -0.428 (inactive)
ERCC6 (UniProt Q03468) | -0.042 (inactive)
ETNK1 (UniProt Q9HBU6) | 0.01 (inactive)
DYNC1I2 isoform 5 (UniProt Q13409) | 0.004 (inactive)
CUX1 isoform 3 (UniProt P39880) | 0.008 (inactive)
EIF2S3 (UniProt P41091) | -0.07 (inactive)
CUTA isoform 2 (UniProt O60888) | 0.012 (inactive)
EIF2AK1 (UniProt Q9BQI3) | -0.089 (inactive)
DNAH5 (UniProt Q8TE73) | 0.058 (inactive)
EPHX2 (UniProt P34913) | 0.055 (inactive)
EDEM2 (UniProt Q9BV94) | 0.205 (inactive)
ELOVL5 isoform 2 (UniProt Q9NYP7) | 0 (inactive)

compound: CS(=O)(=O)CCNCc1ccc(-c2ccc3ncnc(Nc4ccc(OCc5cccc(F)c5)c(Cl)c4)c3c2)o1 [lapatinib]; assay: as above
In short: as §1

Target | log2 fold change
CTNNB1 (UniProt P35222) | 0 (inactive)
DENND10 (UniProt Q8TCE6) | -0.021 (inactive)
EXOSC10 (UniProt Q01780) | -0.221 (inactive)
EXOC4 (UniProt Q96A65) | 0.008 (inactive)
DEGS1 (UniProt O15121) | -0.034 (inactive)
EDC4 (UniProt Q6P2E9) | 0.007 (inactive)
CTSV (UniProt O60911) | -0.064 (inactive)
CYB561A3 isoform 2 (UniProt Q8NBI2) | -0.019 (inactive)
DCP2 (UniProt Q8IU60) | -0.042 (inactive)
ERLIN2 (UniProt O94905) | -0.019 (inactive)
DPYSL2 (UniProt Q16555) | 0.029 (inactive)
ELAC1 (UniProt Q9H777) | -0.009 (inactive)
FAM50A (UniProt Q14320) | 0.022 (inactive)
FAM118A (UniProt Q9NWS6) | 0 (inactive)
DIP2A (UniProt Q14689) | -0.047 (inactive)
DNAJC24 (UniProt Q6P3W2) | 0.034 (inactive)
EZH2 isoform 2 (UniProt Q15910) | 0.112 (inactive)

Target | log2 fold change
FAM193B (UniProt Q96PV7) | -0.066 (inactive)
ECPAS (UniProt Q5VYK3) | -0.033 (inactive)
DMAC1 (UniProt Q96GE9) | 0.053 (inactive)
ELF1 (UniProt P32519) | -0.12 (inactive)
ERCC6 (UniProt Q03468) | 0.077 (inactive)
ETNK1 (UniProt Q9HBU6) | 0.078 (inactive)
DYNC1I2 isoform 5 (UniProt Q13409) | 0.021 (inactive)
CUX1 isoform 3 (UniProt P39880) | 0.013 (inactive)
CWF19L2 (UniProt Q2TBE0) | -0.08 (inactive)
EIF2S3 (UniProt P41091) | 0.004 (inactive)
CUTA isoform 2 (UniProt O60888) | 0.023 (inactive)
EIF2AK1 (UniProt Q9BQI3) | 0.025 (inactive)
DNAH5 (UniProt Q8TE73) | -0.484 (active)
EPHX2 (UniProt P34913) | -0.041 (inactive)
EDEM2 (UniProt Q9BV94) | -0.064 (inactive)
ELOVL5 isoform 2 (UniProt Q9NYP7) | 0.094 (inactive)
DAXX (UniProt Q9UER7) | -0.05 (inactive)
